Assay results from PubChem BioAssay (EPA / NIEHS).
Records with an inconclusive call do not appear. Calls of active or inactive are those of the source. How the source made its calls: active means hit-call score of the fitted dose curve at least 0.9, where 1 is the maximum; inconclusive means response in the unintended direction; inactive means score below 0.9.

molecular target: Nuclear receptor subfamily 1 group I member 2 (Homo sapiens) (UniProt O75469); assay: ATG_PXR_TRANS: Attagene TRANS-FACTORIAL HepG2 Assay for human Pregnane X Receptor (PXR) (AID 2283008)
In short: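 HepG2 transfected (FuGene 6) with GAL4-UAS reporter units + PXR-Gal4 chimera; dosed 24 h. Total RNA → oligo(dT) RT → PCR → 6-FAM primer extension → HpaI cut → CE. Gain-of-signal vs DMSO.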

Chain of Nuclear receptor subfamily 1 group I member 2 (Homo sapiens) (O75469 whole entry, looked up, the tested form may be a part): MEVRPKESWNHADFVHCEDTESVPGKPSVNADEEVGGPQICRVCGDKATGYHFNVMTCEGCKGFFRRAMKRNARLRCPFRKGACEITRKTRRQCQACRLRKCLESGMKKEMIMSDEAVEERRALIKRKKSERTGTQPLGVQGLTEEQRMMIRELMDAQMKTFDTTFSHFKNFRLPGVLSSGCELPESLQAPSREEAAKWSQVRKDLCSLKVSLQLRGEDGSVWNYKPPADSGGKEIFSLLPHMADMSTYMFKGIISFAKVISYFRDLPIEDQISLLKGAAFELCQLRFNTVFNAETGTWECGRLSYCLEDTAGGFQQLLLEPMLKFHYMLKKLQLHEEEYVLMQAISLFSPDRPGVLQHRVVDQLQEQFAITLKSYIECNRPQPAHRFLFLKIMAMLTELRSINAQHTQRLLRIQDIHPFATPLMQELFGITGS

| Structure (SMILES) | AC50 | outcome |
| --- | --- | --- |
| CCNc1nc(NC(C)(C)C)nc(OC)n1 | 3.89 µM (active) | – |
| CCCCC(CC)COC(=O)/C=C/c1ccc(OC)cc1 (stereo unspecified) | – | inactive |
| O=C1CCCCCCCCCCC1 | 27.4 µM (active) | – |
| Cc1ccc([N+](=O)[O-])cc1N | – | inactive |
| CC/C=C\C/C=C\C/C=C\CCCCCCCC(=O)OC | 31.3 µM (active) | – |
| CCOC(=O)C1=NOC(c2ccccc2)(c2ccccc2)C1 | – | inactive |
| CCN1CN(CC)CN(CC)C1 | – | inactive |
| c1ccc2sc(SSN3CCOCC3)nc2c1 | 45.3 µM (active) | – |
| C[N+](C)(C)CCCNS(=O)(=O)C(F)(F)C(F)(F)C(F)(F)C(F)(F)C(F)(F)C(F)(F)C(F)(F)C(F)(F)F | – | inactive |
| CC=C(C)C=CC=C(C)C | 6.05 µM (active) | – |
| Oc1c(Cl)cc(Cl)c(Cl)c1Cl | – | inactive |
| Nc1cccc(N)n1 | – | inactive |
| C1CNCCN1 | – | inactive |
| C=CC(=O)NC(C)(C)C | – | inactive |
| C=CC(=O)OCCCCCCCC(C)C | – | inactive |
| O=C(O)C(F)(F)C(F)(F)C(F)(F)C(F)(F)C(=O)O | – | inactive |

| Structure (SMILES) | AC50 | outcome |
| --- | --- | --- |
| Oc1ccccc1Cc1ccccc1O | – | inactive |
| CC1=CC=C(C(C)C)CC1 | – | inactive |
| C=CC(=O)NCOCCCC | – | inactive |
| Oc1ccc(/C=C/c2cc(O)cc(O)c2)cc1 | – | inactive |
| CCCCCCCCC(CO)CCCCCC (stereo unspecified) | – | inactive |
| C=C(C)C(=O)OCCCCCCCCCCCC | – | inactive |
| CC1=NN(c2ccc(S(=O)(=O)O)cc2)C(=O)C1N=Nc1ccccc1 (stereo unspecified) | – | inactive |
| CC=CC(=O)OCC(C)C | – | inactive |
| O=C(Oc1ccccc1)c1ccccc1C(=O)Oc1ccccc1 | – | inactive |
| CCCCCCCO | – | inactive |
| CCCCCC1=CCCC1=O | 11.4 µM (active) | – |
| C=CC(=O)OCCCCCCOC(=O)C=C | 26.5 µM (active) | – |
| CC(Cl)COP(=O)(OCC(C)Cl)OCC(C)Cl (stereo unspecified) | 1.37 µM (active) | – |
| CC(=O)OC1CCCCC1C(C)(C)C (stereo unspecified) | – | inactive |
| C=CC(=O)OCC(C)OCC(C)OCC(C)OC(=O)C=C (stereo unspecified) | 9.63 µM (active) | – |
| CCCCCCC=O | – | inactive |

molecular target: human Retinoic Acid Receptor gamma (RARg), RARG (gene 5916) (UniProt P13631); assay: ATG_RARg_TRANS: Attagene TRANS-FACTORIAL HepG2 Assay for human Retinoic Acid Receptor gamma (RARg) (AID 2283009)
In short: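 Gain-of-signal relative to DMSO is reported from fluorescent capillary electrophoresis of RT-PCR reporter products. These came from HepG2 cells expressing transfected RARg-GAL4 chimeras with UAS reporters, harvested 24 h after dosing.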

Chain of human Retinoic Acid Receptor gamma (RARg), RARG (gene 5916) (P13631 whole entry, looked up, the tested form may be a part): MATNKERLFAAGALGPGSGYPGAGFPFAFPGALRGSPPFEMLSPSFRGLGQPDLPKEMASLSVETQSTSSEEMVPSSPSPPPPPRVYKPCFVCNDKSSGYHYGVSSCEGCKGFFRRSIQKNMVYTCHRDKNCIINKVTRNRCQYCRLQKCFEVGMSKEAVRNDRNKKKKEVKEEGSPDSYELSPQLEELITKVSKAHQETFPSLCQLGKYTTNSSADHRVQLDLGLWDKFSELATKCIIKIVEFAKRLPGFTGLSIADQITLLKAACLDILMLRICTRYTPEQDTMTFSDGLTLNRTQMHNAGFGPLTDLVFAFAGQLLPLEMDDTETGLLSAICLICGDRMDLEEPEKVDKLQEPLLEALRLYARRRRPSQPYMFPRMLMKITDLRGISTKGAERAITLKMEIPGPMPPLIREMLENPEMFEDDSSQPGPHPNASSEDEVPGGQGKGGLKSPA

| Structure (SMILES) | outcome |
| --- | --- |
| CCNc1nc(NC(C)(C)C)nc(OC)n1 | inactive |
| CC=C(C)C(C)=O | inactive |
| O=C1CCCCCCCCCCC1 | inactive |
| C[N+](C)(C)CCCNS(=O)(=O)C(F)(F)C(F)(F)C(F)(F)C(F)(F)C(F)(F)C(F)(F)C(F)(F)C(F)(F)F | inactive |
| CC=C(C)C=CC=C(C)C | inactive |
| Oc1c(Cl)cc(Cl)c(Cl)c1Cl | inactive |
| C1CNCCN1 | inactive |
| O=C(O)C(F)(F)C(F)(F)C(F)(F)C(F)(F)C(=O)O | inactive |
| Oc1ccccc1Cc1ccccc1O | inactive |
| Oc1ccc(/C=C/c2cc(O)cc(O)c2)cc1 | inactive |
| CCCC(C)C(=O)OCC (stereo unspecified) | inactive |
| CCCCCCCCC(CO)CCCCCC (stereo unspecified) | inactive |
| CC1=NN(c2ccc(S(=O)(=O)O)cc2)C(=O)C1N=Nc1ccccc1 (stereo unspecified) | inactive |
| CC=CC(=O)OCC(C)C | inactive |
| CCCCCCCO | inactive |
| CC(Cl)COP(=O)(OCC(C)Cl)OCC(C)Cl (stereo unspecified) | inactive |
| CC(=O)OC1CCCCC1C(C)(C)C (stereo unspecified) | inactive |
| C=CC(=O)OCC(C)OCC(C)OCC(C)OC(=O)C=C (stereo unspecified) | inactive |
| CCCCCCC=O | inactive |

molecular target: human RAR-related Orphan Receptor beta (RORb), RORB (gene 6096) (UniProt Q92753); assay: ATG_RORb_TRANS: Attagene TRANS-FACTORIAL HepG2 Assay for human RAR-related Orphan Receptor beta (RORb) (AID 2283010)
In short: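 Multiplexed transcription-factor reporter assay: HepG2 cells transiently carrying NR-Gal4/GAL4-UAS constructs, 24 h treatment, mRNA quantified by RT-PCR plus capillary electrophoresis fluorescence; activity scored as induction over DMSO.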

Chain of human RAR-related Orphan Receptor beta (RORb), RORB (gene 6096) (Q92753 whole entry, looked up, the tested form may be a part): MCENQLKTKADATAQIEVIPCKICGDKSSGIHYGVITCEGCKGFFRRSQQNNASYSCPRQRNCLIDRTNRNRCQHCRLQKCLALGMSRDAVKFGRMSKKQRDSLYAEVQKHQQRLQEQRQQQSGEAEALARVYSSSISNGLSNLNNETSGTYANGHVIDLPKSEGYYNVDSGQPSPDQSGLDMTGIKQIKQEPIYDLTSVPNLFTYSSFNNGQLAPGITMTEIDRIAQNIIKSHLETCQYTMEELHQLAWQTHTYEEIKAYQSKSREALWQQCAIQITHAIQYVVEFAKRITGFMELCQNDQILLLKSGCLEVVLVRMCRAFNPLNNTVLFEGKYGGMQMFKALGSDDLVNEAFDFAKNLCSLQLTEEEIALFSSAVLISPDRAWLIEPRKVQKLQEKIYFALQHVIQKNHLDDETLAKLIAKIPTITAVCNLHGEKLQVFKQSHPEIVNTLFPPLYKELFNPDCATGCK

| Structure (SMILES) | outcome |
| --- | --- |
| CC=C(C)C(C)=O | inactive |
| CCCCC(CC)COC(=O)/C=C/c1ccc(OC)cc1 (stereo unspecified) | inactive |
| O=C1CCCCCCCCCCC1 | inactive |
| Cc1ccc([N+](=O)[O-])cc1N | inactive |
| CCOC(=O)C1=NOC(c2ccccc2)(c2ccccc2)C1 | inactive |
| CCN1CN(CC)CN(CC)C1 | inactive |
| O=C(O)C(F)(F)C(F)(F)C(F)(F)C(F)(F)C(=O)O | inactive |
| CC1=CC=C(C(C)C)CC1 | inactive |
| C=CC(=O)NCOCCCC | inactive |
| Oc1ccc(/C=C/c2cc(O)cc(O)c2)cc1 | inactive |
| CCCC(C)C(=O)OCC (stereo unspecified) | inactive |
| CCCCCCCCC(CO)CCCCCC (stereo unspecified) | inactive |
| C=C(C)C(=O)OCCCCCCCCCCCC | inactive |
| CC=CC(=O)OCC(C)C | inactive |
| CCC1(C)C(=O)N(Cl)C(=O)N1Cl (stereo unspecified) | inactive |
| CC(=O)OC1CCCCC1C(C)(C)C (stereo unspecified) | inactive |
| C=CC(=O)OCC(C)OCC(C)OCC(C)OC(=O)C=C (stereo unspecified) | inactive |
| CCCCCCC=O | inactive |

molecular target: human RAR-related Orphan Receptor gamma (RORg), RORC (gene 6097) (UniProt P51449); assay: ATG_RORg_TRANS: Attagene TRANS-FACTORIAL HepG2 Assay for human RAR-related Orphan Receptor gamma (RORg) (AID 2283011);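 on AC50: potency for induction of reporter transcripts above DMSO so activators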
In short: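 First, HepG2 liver cells were transfected with GAL4-UAS-driven reporter constructs and the RORg-Gal4 fusion. Next, they were treated with chemical for 24 h. Finally, reporter mRNA was quantified by RT-PCR and capillary electrophoresis, with upward activity fitted against DMSO.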

Chain of human RAR-related Orphan Receptor gamma (RORg), RORC (gene 6097) (P51449 whole entry, looked up, the tested form may be a part): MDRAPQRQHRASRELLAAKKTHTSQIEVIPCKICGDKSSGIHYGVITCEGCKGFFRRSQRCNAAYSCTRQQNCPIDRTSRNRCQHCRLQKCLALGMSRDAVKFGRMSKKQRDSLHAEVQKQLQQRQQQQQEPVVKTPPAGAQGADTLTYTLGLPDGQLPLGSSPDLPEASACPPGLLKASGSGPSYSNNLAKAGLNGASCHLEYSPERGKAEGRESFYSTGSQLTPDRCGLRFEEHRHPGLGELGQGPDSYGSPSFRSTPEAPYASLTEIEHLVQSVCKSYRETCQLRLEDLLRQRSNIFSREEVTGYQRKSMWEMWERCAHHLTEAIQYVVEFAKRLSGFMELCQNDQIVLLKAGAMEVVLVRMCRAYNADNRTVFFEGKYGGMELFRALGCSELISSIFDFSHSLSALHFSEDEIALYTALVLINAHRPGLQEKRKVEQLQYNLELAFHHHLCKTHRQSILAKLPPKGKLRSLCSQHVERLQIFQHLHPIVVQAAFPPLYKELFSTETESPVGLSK

| Structure (SMILES) | outcome | AC50 |
| --- | --- | --- |
| CC=C(C)C(C)=O | inactive | – |
| CCCCC(CC)COC(=O)/C=C/c1ccc(OC)cc1 (stereo unspecified) | inactive | – |
| Cc1ccc([N+](=O)[O-])cc1N | – | 25.7 µM (active) |
| CC/C=C\C/C=C\C/C=C\CCCCCCCC(=O)OC | inactive | – |
| CCOC(=O)C1=NOC(c2ccccc2)(c2ccccc2)C1 | inactive | – |
| CCN1CN(CC)CN(CC)C1 | inactive | – |
| CC=C(C)C=CC=C(C)C | inactive | – |
| Nc1cccc(N)n1 | inactive | – |
| O=C(O)C(F)(F)C(F)(F)C(F)(F)C(F)(F)C(=O)O | inactive | – |
| C=CC(=O)NCOCCCC | inactive | – |
| CC(CCC(=O)O)(c1ccc(O)cc1)c1ccc(O)cc1 | inactive | – |
| Oc1ccc(/C=C/c2cc(O)cc(O)c2)cc1 | inactive | – |
| CCCC(C)C(=O)OCC (stereo unspecified) | inactive | – |
| C=C(C)C(=O)OCCCCCCCCCCCC | inactive | – |
| CC1=NN(c2ccc(S(=O)(=O)O)cc2)C(=O)C1N=Nc1ccccc1 (stereo unspecified) | inactive | – |
| CC(=O)OC1CCCCC1C(C)(C)C (stereo unspecified) | inactive | – |
| C=CC(=O)OCC(C)OCC(C)OCC(C)OC(=O)C=C (stereo unspecified) | inactive | – |
